Laboratory results as given in PubChem BioAssay (NCATS).
Results filed as inconclusive are left out. Unmarked numbers belong to inactive results. Calls follow the shape of the dose curve; as a rule, active = well fitted inhibition curve with a large enough effect; inconclusive = small, poorly fitted or top-dose-only effect; inactive = no such curve, though single readings can be large or run the other way.

Each molecule was assayed against Retinaldehyde dehydrogenase 3 (Homo sapiens) (UniProt P47895) (assay: qHTS for Inhibitors of the Aldehyde Dehydrogenase Family (ALDH1A3) Primary screen (AID 2061315;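 also: plate controls were DMSO vehicle for no effect and reference inhibitor for full effect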)). Settings: ALDH inhibition qHTS; series mostly up to 56 µM; activity change, negative = inhibition: at the top concentration.

SMILES | activity change, negative = inhibition
COc1ccc(N(C(=O)Nc2c(C)cccc2C)c2cc(Nc3ccc(N4CCN(C)CC4)cc3)ncn2)c(OC)c1 | 7.25%
CC1CCN(C(c2ccc(F)cc2)c2ccc(C(C)C(=O)O)cc2-c2ccc(C(F)(F)F)cc2)CC1 (centres undefined) | 7.84%
C#CCNCc1cc2cc(OCc3ccccc3)ccc2[nH]1 | 8.38%
O=C(NC1CCN(CCCCC2(C(=O)NCC(F)(F)F)c3ccccc3-c3ccccc32)CC1)c1ccccc1-c1ccc(C(F)(F)F)cc1 | 9.62%
CNC(=O)c1ccccc1Nc1nc(Nc2ccc3c(c2OC)CCCC(N2CCN(CCO)CC2)C3)ncc1Cl (centres undefined) | 10.5%
COc1ccc(C2=NC(c3ccc(Cl)cc3)C(c3ccc(Cl)cc3)N2C(=O)N2CCNC(=O)C2)c(OC(C)C)c1 (centres undefined) | 6.44%
CC(=O)N1c2ccc(-c3ccc(C(=O)O)cc3)cc2C(Nc2ccc(Cl)cc2)CC1C (centres undefined) | 7.53%
Fc1ccc(-n2cc(CCCCN3CCC4(CC3)OCc3ccccc34)c3ccccc32)cc1 | 1.75%
COc1ccc2cc1Oc1ccc(cc1)C[C@H]1c3c(cc4c(c3Oc3cc5c(cc3OC)CCN(C)[C@@H]5C2)OCO4)CCN1C | -9.43%
Fc1ccc(C2CCNC[C@H]2COc2ccc3c(c2)OCO3)cc1 (some centres undefined) | 23.2%
CC(Oc1cc(-n2cnc3ccc(CN4CCN(C)CC4)cc32)sc1C(N)=O)c1ccccc1C(F)(F)F (centres undefined) | 6.54%
CC(=O)Nc1cccc2c1c(Sc1ccc(Cl)cc1)c(C)n2CC(=O)O | -3.03%
CN(c1nccc(=O)[nH]1)C1CCN(c2nc3ccccc3n2Cc2ccc(F)cc2)CC1 | 8.87%
Cc1nc2ccc(CN(C)c3ccc(C(=O)NC(CCC(=O)O)C(=O)O)s3)cc2c(=O)[nH]1 (centres undefined) | -11.3%
NC(=O)N1CCC(CC(=O)N2CCC(C3c4ncc(Br)cc4CCc4cc(Cl)cc(Br)c43)CC2)CC1 (centres undefined) | 12.5%
CCC[C@H]1C[C@H](C(=O)N[C@@H]([C@@H]2O[C@@H](SC)[C@@H](O)[C@@H](O)[C@@H]2O)[C@H](C)Cl)N(C)C1 | -12%
CN(C)C(=O)COC(=O)c1cc(-c2ccc(C3CCNCC3)cc2)c2ccc(-c3ccc(C(F)(F)F)cc3)cc2c1 | 6.98%

SMILES | activity change, negative = inhibition
COc1ccc(NS(=O)(=O)c2sc3ccc(Cl)cc3c2C)cc1N1CCNCC1 | 9.34%
Cc1ccc(O)cc1Nc1ccnc(Nc2cccc(C(N)=O)c2)n1 | -3.01%
O=C(NC1Cc2ccccc2N(C[C@@H](O)CO)C1=O)c1cc2cc(Cl)sc2[nH]1 (some centres undefined) | 16.9%
CCS(=O)c1nc(-c2cccc(OCc3ccccc3)c2)cc(C(F)(F)F)n1 (centres undefined) | -0.844%
CCN(CC)CCN(Cc1ccc(-c2ccc(C(F)(F)F)cc2)cc1)C(=O)Cn1c(SCc2ccc(F)cc2)nc(=O)c2c1CCC2 | 25.8%
CN(c1ccccc1CNc1nc(Nc2ccc3c(c2)CC(=O)N3)ncc1C(F)(F)F)S(C)(=O)=O | -6.52%
CC(C)c1nc(CN(C)C(=O)N[C@H](C(=O)N[C@@H](Cc2ccccc2)C[C@H](O)[C@H](Cc2ccccc2)NC(=O)OCc2cncs2)C(C)C)cs1 | 12.7%
CC(=O)N1CCN([C@H]2CCN(C(=O)N(C)[C@H](C)c3cc(C(F)(F)F)cc(C(F)(F)F)c3)[C@@H](c3ccc(F)cc3C)C2)CC1 | 19.1%
CC[C@H](/C=C/[C@@H](C)[C@H]1CC[C@H]2[C@@H]3CC=C4C[C@@H](O)CC[C@]4(C)[C@H]3CC[C@]12C)C(C)C | 15.3% [at 5.59 µM]
CC(C)(C(=O)NCC(F)(F)C(F)(F)F)C(=O)NC1C(=O)Nc2ccccc2-c2ccccc21 (centres undefined) | -0.141%
C=CS(=O)(=O)NC1CCN(C(=O)CNc2cc(I)c(Cl)cc2OC)CC1 | 4.12%
O=C(c1ccc(Cl)c([N+](=O)[O-])c1)N1CCN(c2ccccc2F)CC1 | 5.72%
CCN(Cc1ccccc1)C(=O)Cn1c(=O)n(C)c2cnc(-c3ccccc3)nc21 | 1.57%
COc1cc2ncnc(N3CCC(Oc4cnc5ccccc5n4)C3)c2cc1OC (centres undefined) | 7.49%
CN(C)Cc1ccc(-c2cnn3c(-c4cccc(NC(=O)c5cccc(C(F)(F)F)c5)c4)ccnc23)cc1 | -12.6%
O=C(NCc1nc2ccccc2c(=O)n1-c1ccc(F)cc1)Nc1ccc(Cl)c(C(F)(F)F)c1 | 4.08%
CC[C@H]1OC(=O)[C@H](C)[C@@H](O[C@H]2C[C@@](C)(OC)[C@@H](O)[C@H](C)O2)[C@H](C)[C@@H](O[C@@H]2O[C@H](C)C[C@H](N(C)C)[C@H]2O)[C@](C)(O)C[C@@H](C)C(=O)[C@H](C)[C@H]2OC(=O)O[C@@]21C | -1.18%
